# Results taken from PubChem BioAssay.
# Calls of active or inactive are those of the source.
# Experiment: MM1S myeloma cell viability, profiling panel, resazurin fluorescence, basal, 24 h, PK04 Diversity Set (AID 1174);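 note: MM1S multiple myeloma cell line; test concentration not given here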
# Details: higher = more signal, called active from +8 up or from −8 down
row,Compound,z-score
1,CCCC[C@H]1OB(O)C[C@H]2C1=C(COc1ccccc1)C[C@H]1C(=O)C=CC(=O)[C@H]12,-0.286 (inactive)
2,COCCOC(=O)N1C(=O)[C@@]2(c3ccccc31)[C@H](C(=O)N1CCN(c3ncccn3)CC1)[C@H]1C(=O)O[C@H](c3ccccc3)[C@H](c3ccccc3)N1[C@@H]2c1ccccc1OCCO,-0.684 (inactive)
3,COC(=O)[C@@]1(Cc2ccccc2)[C@H]2c3cc(C(=O)N(C)C)n(CCO)c3C[C@H]2CN1C(=O)c1ccccc1,-1.28 (inactive)
4,[N-]=[N+]=Nc1ccccc1[C@@H]1OC(c2ccc(OCCCO)cc2)=N[C@]1(Cc1ccccc1)C(=O)NCCN1CCOCC1,-1.37 (inactive)
5,COc1cc(C(O)C2C=CC3C(=O)N(c4ccccc4)C(=O)C3N2Nc2ccccc2)cc(OC)c1OC (stereo unspecified),-0.191 (inactive)
6,C=CCC(OC(C)=O)[C@@H]1[C@@H](N(Cc2ccc(-c3ccccc3)cc2)C(=O)c2cccc3ccccc23)c2cc(OCCCO)ccc2N1C(=O)Cc1ccc(OC)cc1 (stereo partly specified),-0.572 (inactive)
7,Cc1ccc(N2C(=O)c3ccccc3[C@](C)(C(=O)NCCCN(C)C)[C@@H]2c2ccc(CO)cc2)nc1,-0.296 (inactive)
8,CCOC(=O)C[C@H]1[C@H](OC(=O)Cc2ccc3c(c2)OCO3)[C@@H](NC(=O)Cc2ccc(OC)cc2)c2cc(OCCCO)ccc2N1C(=O)Cc1ccc(OC)cc1,0.594 (inactive)
9,O=C1N(CCS(=O)(=O)c2ccccc2)c2ccccc2C[C@]12N=C(c1ccc(OCCCO)cc1)O[C@@H]2c1ccccc1,-2.11 (inactive)
10,C=CCOC(=O)[C@@H]1[C@H]2C(=O)O[C@H](c3ccccc3)[C@H](c3ccccc3)N2[C@H](c2ccc(OCCOC(=O)[C@H]3C[C@H]4C(=O)N5CCC[C@H]5C(=O)N4[C@H]3c3cccc(OCCO)c3)cc2)[C@@]12C(=O)Nc1ccc(I)cc12,-0.273 (inactive)
11,COc1ccc([Si](C)(C)[C@H]2[C@H](CC(=O)N3Cc4ccccc4C[C@H]3CO)O[C@@]3(C(=O)N(c4ccccc4)c4ccccc43)[C@@H]2C)cc1,-2.45 (inactive)
12,CCN(CC)c1ccc(N2CC=CC34O[C@@H]5C=CCCOC(=O)C5[C@H]3C(=O)N(C(C)CO)[C@@H]4C2=O)cc1 (stereo partly specified),0.172 (inactive)
13,COCCOC(=O)N1C(=O)[C@@]2(c3cc(C#CC4(O)CCCCCC4)ccc31)[C@H](c1ccc(O)cc1)N1[C@H](c3ccccc3)[C@H](c3ccccc3)OC(=O)[C@H]1[C@@H]2C(=O)N1CCCCCCC1,0.341 (inactive)
14,COC(=O)[C@@]1(Cc2ccc(F)cc2)[C@H]2c3cc(C(=O)N(C)C)n(C)c3C[C@H]2CN1C(=O)c1ccccc1,-0.911 (inactive)
15,O=C(NC1CC1)[C@@H]1c2ccccc2C(=O)N(Cc2cc(C(F)(F)F)cc(C(F)(F)F)c2)[C@H]1c1ccc(CO)cc1,-0.498 (inactive)
16,COc1ccc(C(O)C2C=CC3C(=O)NC(=O)C3N2Nc2ccc(Cl)cc2Cl)c2ccccc12 (stereo unspecified),-0.423 (inactive)
17,O=C(NCCN1CCOCC1)[C@@H]1c2ccccc2C(=O)N(Cc2ccccc2C(F)(F)F)[C@H]1c1ccc(CO)cc1,1.17 (inactive)
18,CN(C)CCCCNC(=O)[C@H]1C[C@H]2C(=O)N3CCC[C@H]3C(=O)N2[C@H]1c1cccc(OCCO)c1,0.299 (inactive)

row,Compound,z-score
1,COc1ccc(CCNC(=O)[C@@H]2c3ccccc3C(=O)N(Cc3ccccc3OC)[C@H]2c2ccc(CO)cc2)cc1,-0.0684 (inactive)
2,CC(C)OC(=O)CC(=O)CC(O)c1cccc([N+](=O)[O-])c1 (stereo unspecified),0.326 (inactive)
3,CCOC(=O)C[C@H]1[C@H](OC(=O)c2cc3ccccc3oc2=O)[C@@H](NC(=O)CC(C)C)c2cc(OCCCO)ccc2N1C(=O)Cc1ccc(OC)cc1,-0.233 (inactive)
4,CC1=C([C@H](O)CCc2ccccc2)[C@H](CO)n2c(=O)n(-c3ccccc3)c(=O)n2C1,0.199 (inactive)
5,CC(C)(C)N1CC=CC23O[C@@H]4C=CCCOC(=O)C4[C@H]2C(=O)N(CCCCCCO)[C@@H]3C1=O (stereo partly specified),-0.176 (inactive)
6,CCCCCC1=C2CNC(CC(C)C)(C(=O)OC)C=C2C(C)C1=O (stereo unspecified),-1.2 (inactive)
7,O=C1C=C(c2ccccc2)C(=O)C2=C1CC([C@H]1Oc3ccccc3S(=O)(=O)N3CCC[C@@H]13)=CC2,-7.16 (inactive)
8,O=C1C[C@@](C(=O)O)(c2ccc([N+](=O)[O-])cc2)[C@@H](c2ccc(CO)cc2)N1C1CCCCC1,-0.544 (inactive)
9,CO[C@H]1O[C@H](CO)[C@@H](OC(=O)Nc2ccccc2-c2ccccc2)[C@H](OC(=O)Nc2ccccc2)[C@H]1OC(=O)Nc1ccccc1,-3.07 (inactive)
10,O=C1c2ccccc2[C@@]2(Cc3ccccc3N(Cc3ccccc3)C2=O)[C@H](c2ccc(CO)cc2)N1Cc1ccccc1Cl,0.685 (inactive)
11,CCCNC(=O)[C@@]1(c2ccc([N+](=O)[O-])cc2)CC(=O)N(C(C)C)[C@@H]1c1ccc(CO)cc1,-0.96 (inactive)
12,[N-]=[N+]=Nc1ccccc1C[C@@]1(C(=O)NCC(O)CO)N=C(c2ccc(OCCCO)cc2)O[C@@H]1c1ccccc1 (stereo partly specified),0.33 (inactive)
13,CC(C)C[C@@H]1NC(=O)[C@@H]2C[C@H](C(=O)NCCCCCCNC(=O)CS)[C@H](c3cccc(OCCO)c3)N2C1=O,-1.1 (inactive)
14,CC(=O)NCCCC[C@@H]1NC(=O)[C@H]2C[C@@H](C(=O)NCCCCCCNC(=O)CS)[C@@H](c3cccc(OCCO)c3)N2C1=O,-0.469 (inactive)
15,O=C1[C@@H]2[C@@H](CC(COc3ccccc3)=C([C@H](O)CCc3ccccc3)[C@@H]2CO)C(=O)N1Cc1ccccc1,-0.577 (inactive)
16,O=C(NCC(O)CO)[C@@]1(CCS(=O)(=O)c2ccccc2)N=C(c2ccc(OCCCO)cc2)O[C@H]1c1ccccc1 (stereo partly specified),-0.133 (inactive)
17,CN(C)c1ccc(C(O)C2C=CC3C(=O)N(Cc4ccccc4)C(=O)C3N2n2cnnc2)cc1 (stereo unspecified),-0.253 (inactive)
18,COCCOC(=O)N1C(=O)[C@@]2(c3cc(C#CCC(C(=O)OC)C(=O)OC)ccc31)[C@H](C(=O)Nc1nc3ccccc3s1)[C@H]1C(=O)O[C@H](c3ccccc3)[C@H](c3ccccc3)N1[C@@H]2c1ccc(OCCO)cc1,0.961 (inactive)
